# The campaign covered roughly 39,000 compounds. About 500 (1.3%) were called active. The sample holds actives, similar compounds and a random draw of the others, so the mix is not that of the screen.
# Test system: S. aureus RN4220
# Assay: growth inhibition call (relative growth <= 0.2)
# Details: 50 µM
row,Structure (SMILES),growth inhibition call
1,COC1C(OC(N)=O)C(O)C(Oc2ccc3c([O-])c(NC(=O)c4ccc(O)c(CC=C(C)C)c4)c(=O)oc3c2C)OC1(C)C.[Na+] (stereo unspecified),active
2,COC1(NC(=O)C2SC(=C(C(N)=O)C(=O)O)S2)C(=O)N2C(C(=O)O)=C(CSc3nnnn3C)CSC21 (stereo unspecified),active
3,C[C@@H]1CN([C@H](C)CO)C(=O)Cc2cc(NS(=O)(=O)c3ccccc3)ccc2O[C@H]1CN(C)CC1CC1,inactive
4,COc1ccc(S(=O)(=O)N(C)C[C@@H]2Oc3c(NC(=O)Nc4c(C)noc4C)cccc3C(=O)N([C@@H](C)CO)C[C@H]2C)cc1,inactive
5,NC(=O)NN=Cc1ccc([N+](=O)[O-])o1,active
6,c1ccc(Nc2nc(-c3ccccc3)nc3ccccc23)cc1,inactive
7,O=C(O)CC[C@H]1CCCCN1,inactive
8,C[C@]1(C(=O)NCC(F)(F)F)c2ccccc2C(=O)N(Cc2cc(C(F)(F)F)cc(C(F)(F)F)c2)[C@H]1c1ccc(CO)cc1,inactive
9,C[C@H]1CCCCO[C@H](CN(C)CC2CCCCC2)[C@@H](C)CN([C@@H](C)CO)C(=O)c2cc(NC(=O)CCC(F)(F)F)ccc2O1,inactive
10,Cc1cc(C(C)(C)C)c(O)c(C(C)(C)C)c1,inactive
11,CCCC#Cc1cnc2c(c1)C(=O)N([C@@H](C)CO)C[C@H](C)[C@@H](CN(C)C(=O)c1ccc3c(c1)OCO3)O2,inactive
12,COc1cccc(NC(=O)N2C[C@H](O)COC[C@H]3O[C@@H](CC(=O)NCc4ccccc4F)CC[C@@H]32)c1,inactive
13,CN1C(=O)c2cc(NS(C)(=O)=O)ccc2OC[C@H]2O[C@H](CC(=O)N3CCOCC3)CC[C@H]21,inactive
14,C[C@@H]1CN([C@H](C)CO)C(=O)c2cccc(NS(C)(=O)=O)c2O[C@@H]1CN(C)C(=O)Nc1ccc(C(F)(F)F)cc1,active
15,C[C@H]1CN([C@@H](C)CO)C(=O)c2cccc(NC(=O)C3CCCCC3)c2O[C@H]1CN(C)C(=O)Nc1ccc(C(F)(F)F)cc1,inactive
16,CCc1nc2ccc(C(=O)NC3CCN(Cc4ccccc4)CC3)cn2c1N(C)Cc1cc2ccccc2s1,inactive
17,CC1(C)S[C@@H]2[C@H](NC(=O)[C@H](NC(=O)N3CCNC3=O)c3ccccc3)C(=O)N2[C@H]1C(=O)O,inactive
18,C[C@@H]1CCCCO[C@H](CN(C)C(=O)Cc2ccccc2)[C@@H](C)CN([C@@H](C)CO)C(=O)c2cc(NC(=O)C3CCCCC3)ccc2O1,inactive
19,O=C1CCOC1,inactive
20,C[C@H](CO)N1C[C@H](C)[C@@H](CN(C)Cc2ccc(Oc3ccccc3)cc2)Oc2c(NC(=O)C3CC3)cccc2C1=O,inactive
